This note sets out measurements from publication PMC12136788.

Numbering of substitutions follows the chain as printed. In all, about 24,000 sequences were measured (“enrichment r”: median about 0.99, highest 2% from about 3.7 on). The list comes from a sample in which the highest values are over-represented; it also holds similar and randomly drawn sequences.

T1: UNK ZnF1-3 (human, UniProt Q9C0B0 31-174)
T1 sequence: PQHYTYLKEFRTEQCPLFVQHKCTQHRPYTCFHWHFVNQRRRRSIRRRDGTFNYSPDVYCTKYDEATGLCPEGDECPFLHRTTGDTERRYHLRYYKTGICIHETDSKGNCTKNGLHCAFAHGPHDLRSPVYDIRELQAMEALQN

B1: chr1:89346535:89346536:+_ENSMUSG00000048000_ENSMUST00000174671|mus_hu|motif|central (ssRNA)
RNA: GGGAGUUCUACAGUCCGACGAUCAGCUGCCUCUUAAACGAGACAAAUUUUCAGCAGAAGGGCCCAAAACAAAAUGGUCCGGGUCCUCUGAAGUAAAAAUAUUUAUGGGAAAAAUCAGUUUUUGUAAGAAAGAAAAAUUAAGAACAACAGAGGAUUGAGCAUCA
B2: chr1:89346535:89346536:+_ENSMUSG00000048000_ENSMUST00000174671|mus_hu|FALSE|FALSE (ssRNA)
RNA: B1 RNA with G80U, G81A
B3: chr1:89346535:89346536:+_ENSMUSG00000048000_ENSMUST00000174671|mus_mus|motif|central (ssRNA)
RNA: GGGAGUUCUACAGUCCGACGAUCAAGAUGCCUCUUAAACGAGACAAAUUUUCACAUAAGGGCCCAAAACAAACUGGUCCGGGUCCUUGAAGUAAAAAUAUUUAUGGGAGGAGGGGAGAUCAGUUUUUAUAUGAAAGGAAAAUUCAACAGAGGAUUGAGCAUCA
B4: chr2:42509997:42509998:+_ENSG00000143924_ENST00000318522|hu_mus|hu_hu_hu_mus_True|78_78 (ssRNA)
RNA: GGGAGUUCUACAGUCCGACGAUCUCGCUGAGUCCUCUCCUCAUAAUUAAACAGGACUACUACUGAUGCGAUAAAAUAAACUAUCUCCCCUGUGGGAAGCAGGUAUACAUUCGCUCUACAGUCCUUUCCUCGAUAACCGUAUACCAACAGAGGAUUGAGCAUCA
B5: chr10:13251168:13251169:-_ENSMUSG00000019809_ENSMUST00000019945|mus_hu|FALSE|FALSE (ssRNA)
RNA: GGGAGUUCUACAGUCCGACGAUCAGCCAUAUUGUCUAGAAGUCUACUAAAACCUCGGUUUAAACAGGUAUUCAAAACUGUACUAAAAUCUGGGCUUUCCAACAUGUCUCUAGUUUCAUUGAGAAGUUUAAUAGUGGUAAUGUCCAACAGAGGAUUGAGCAUCA
B6: chr16:732453:732454:+_ENSG00000103266_ENST00000219548|hu_mus|FALSE|FALSE (ssRNA)
RNA: GGGAGUUCUACAGUCCGACGAUCUGCCAGGCAGGACAUGGGGCCUCAAUAGUCCUCUACCCAGCCGUUCUCAGAGAUGAAAGCGUCAAUGACUUCCUUCAUGGCCAAGUUGGGGAUGAGCUGUUCCUGGGUCAGAGGGCUCCGCAACAGAGGAUUGAGCAUCA
B7: chr9:95013113:95013114:-_ENSG00000196305_ENST00000443024|hu_hu|hu_hu_hu_mus_False|1_88 (ssRNA)
RNA: GGGAGUUCUACAGUCCGACGAUCCUCAGUCAGAAAGGGCGUGUAAGGAGCCAUAAGUCUGCACAGAGAAAGCAGGACACUGAACAGUGUCUCCAGAGCCAUGACACAGUCUUCCACCCCACUCUCACCCUUUAACCUUCUGCGCAACAGAGGAUUGAGCAUCA
B8: chr11:94154035:94154036:-_ENSMUSG00000020863_ENSMUST00000107820|mus_mus|FALSE|FALSE (ssRNA)
RNA: GGGAGUUCUACAGUCCGACGAUCAAUAGUUAAGUUUUAAAGCAUAUGUUUCUGCCAAUGUACCAACACAAGAUGGACUUAAUACCAAAAAGAAAAAAAAAACAGUUCAACCUUUUUAUUAAAAAAAAAAAGAAAAAGAAAAAGCAACAGAGGAUUGAGCAUCA
B9: chr7:135612270:135612271:-_ENSG00000105887_ENST00000393085|hu_mus|hu_hu_hu_mus_False|28_58 (ssRNA)
RNA: GGGAGUUCUACAGUCCGACGAUCGUUUUUUUCUGAGAUGUUAAAUAGUACUUCAGUGGAAAACAAAACUUAACCUUUCGCUAAUGCGUGUUGUACCAAAAGCAGACCAUGGUUUUACAUUUAUUCAAAAAUAUUAACAUUAAGCAACAGAGGAUUGAGCAUCA
B10: chr7:135612270:135612271:-_ENSG00000105887_ENST00000393085|hu_mus|hu_hu_hu_mus_False|28_38 (ssRNA)
RNA: B9 RNA with C78U, G79A, C80U, A98G, G101A, C102G, A103C, G104A, C106A
B11: chr7:135612270:135612271:-_ENSG00000105887_ENST00000393085|hu_mus|hu_hu_hu_mus_False|38_48 (ssRNA)
RNA: GGGAGUUCUACAGUCCGACGAUCGUUUUUUUCUGAGAUGUUAAAUAGUACUUCAGUGGAAAACAAAACUUAACCUUUUAUUAAUGCAUGUAGUACCAGAAAGCAAAAUUUUAGCUUCAUUUAUUCAAAAAUAUUAACAUUAAGCAACAGAGGAUUGAGCAUCA
B12: chr7:135612270:135612271:-_ENSG00000105887_ENST00000393085|hu_mus|hu_hu_hu_mus_False|1_58 (ssRNA)
RNA: GGGAGUUCUACAGUCCGACGAUCGUUUUUUUCUGAGAUGUUAAAUAGUACUUCAGUGGAAAACAAAACUUAACCUUUCGCUAAUGCGUGUUGUACCAAAAGCAGACAUUUUAGCUUCAUUUAUUCAAAAAUAUUAAGAACAUUCAACAGAGGAUUGAGCAUCA
B13: chr16:30313237:30313238:-_ENSMUSG00000022533_ENSMUST00000100013|mus_mus|FALSE|FALSE (ssRNA)
RNA: GGGAGUUCUACAGUCCGACGAUCAACAACCCUGAGGGAGACCCACAUUAAAAAAUCUUAUUUAUUUAAAAAGUUAAAAAGCUACAUAUCAUUAUUUAACAAUUACUUUACCAGACAUUUCUGUCCUUUAAGUAUGUGCAUAAACAACAGAGGAUUGAGCAUCA
B14: chr9:56975896:56975897:+_ENSMUSG00000042557_ENSMUST00000167715|mus_hu|FALSE|FALSE (ssRNA)
RNA: GGGAGUUCUACAGUCCGACGAUCACAUCAAAGCAUAUUUCUUUUAAUAAAAAAUUGACAGUAUGUACAUUAUGUACAAAAAAACAAGUUAAAAUUGUGUGUGUGUGUGCGUGUGUGUGUCAGAGAGUAAAGCUGGUGGAUGGCCAACAGAGGAUUGAGCAUCA
B15: chr7:135612270:135612271:-_ENSG00000105887_ENST00000393085|hu_mus|hu_hu_hu_mus_False|38_88 (ssRNA)
RNA: B11 RNA with G47U, A49C, C50A, U51G, C53G, A54G, G55A, U56G, A87G, A91U
B16: chr1:58468927:58468928:-_ENSMUSG00000026034_ENSMUST00000148330|mus_mus|mus_mus_mus_hu_False|28_48 (ssRNA)
RNA: GGGAGUUCUACAGUCCGACGAUCAAUUACUGAAAAAGAUGUUCAUUACCUUAGCUAUGUACUUAAUGAACCAAAUUACCCAAACAACAUAAAAUGUGCAAUAUAAAAAGCUAUACAAUUUACAAAGCUGUACAAAAUAACUUACAACAGAGGAUUGAGCAUCA
B17: chr16:30313237:30313238:-_ENSMUSG00000022533_ENSMUST00000100013|mus_hu|FALSE|FALSE (ssRNA)
RNA: GGGAGUUCUACAGUCCGACGAUCCAACCCUGAGGGAGACACACAUUAAAAAUCUUGUUAUUUAUUUAAAAAGUUAAAAAGUUACAUAUCAUUAUUUAACAAUUACUUUCCCAGACAUUUCUGUCCUUUAAGUAUGUGCAUAAACAACAGAGGAUUGAGCAUCA
B18: chr7:135612270:135612271:-_ENSG00000105887_ENST00000393085|hu_mus|hu_hu_hu_mus_False|28_108 (ssRNA)
RNA: GGGAGUUCUACAGUCCGACGAUCGUUUCUGAGAUGUAUGUUAAAUAGUACUUCAGUGGAAAACAAAACUUAACCUUUUAUUAAUGCGUGUUGUACCAAAAGCAGACCAUGGUUUUACAUUUAUUCAAAAAUAUUAACAUUAAGCAACAGAGGAUUGAGCAUCA
B19: 19477749_19479453_500_CDS_ENSMUSG00000028228_ENSMUST00000029885|mouse|control|control (ssRNA)
RNA: GGGAGUUCUACAGUCCGACGAUCUCUGGCUUCCAUUUCAAACAAUACCACUCUGUUAUCCUUUAUUUCUUCUGCUGAAAUCGUAAUACUCCCUUUCCCUGCAGGUUUGCCAUUUUUGAGCACCAGUGGUCGAGUUAGCUUCUUCAACAGAGGAUUGAGCAUCA
B20: chr2:9572718:9572719:+_ENSG00000119203_ENST00000238112|hu_mus|FALSE|FALSE (ssRNA)
RNA: GGGAGUUCUACAGUCCGACGAUCGACGUGGCCGGCAUGGUAACACCAGAACUUGAUUCCUGCAACUUCCUUAACUUCAUGAAAAUUGAUGGUUUCGAUUUUGUCCAUGCUUUCUUCCAAGUCUGUCUCAGUGUACAGCAUGUCCAACAGAGGAUUGAGCAUCA
B21: chr17:61655871:61655872:+_ENSG00000136485_ENST00000310827|hu_hu|FALSE|FALSE (ssRNA)
RNA: GGGAGUUCUACAGUCCGACGAUCGGUGGGGUAUGGGUGGUCAAAGGUGUUUCUGCAAAUAAACUCUGAACUCUCCUCAUCUAAACCAACAAGCUGAACCUUGUUGUUGUACUCCUCCACGAAGCUGCCCAGCGCCAAGCGAAACAACAGAGGAUUGAGCAUCA
B22: chr5:37680062:37680063:+_ENSMUSG00000029121_ENSMUST00000031004|mus_hu|mus_mus_mus_hu_False|1_18 (ssRNA)
RNA: GGGAGUUCUACAGUCCGACGAUCUUUGGGUGUAGCUGGUACCUCGUACACAGGACCGUCAUACAUGCCCCUGGAAACCCCUUGCAAUCCAAAAACCUUAUUCCUGAUUUUGACGCGCUGGUAGAGAUGCUCCGGGAAUGGCUUCAACAGAGGAUUGAGCAUCA

In this assay the target is T1, UNK ZnF1-3. In words: nsRBNS (natural sequence RNA bind-n-seq); RBNS binding buffer (assumed for nsRBNS): 25 mM Tris pH 7.5, 150 mM KCl, 3 mM MgCl2, 0.01% Triton X-100, 500 ug/ml BSA, 20 U/ml SUPERase-In, 4 C; UNK is unkempt and MSI1 is Musashi-1; names of the RNAs are library labels; protein concentration not given here; high values mean tight binding.
The molecule B1 displayed a binding signal of 10.8 enrichment R. The same measure for B2: 14.4 enrichment R.

Regarding B3, the binding signal is 0.843 enrichment R. The same measure for B4: 0.957 enrichment R; for B5: 1.27 enrichment R; for B6: 1.44 enrichment R. B7 had a binding signal of 1.12 enrichment R. The same measure for B8: 6.23 enrichment R.

B9 yielded a binding signal of 1.03 enrichment R.

Consider B10, for which the binding signal is 0.956 enrichment R. B11 displayed a binding signal of 1.66 enrichment R. To B12 belongs 0.611 enrichment R; to B13, 4.91 enrichment R. In the case of B14, the binding signal came to 5.76 enrichment R. B15 yielded a binding signal of 4.08 enrichment R. The same measure for B16: 0.529 enrichment R. B17 returned a binding signal of 3.61 enrichment R. The same measure for B18: 0.924 enrichment R; for B19: 0.645 enrichment R. To B20 belongs 0.798 enrichment R; to B21, 1.21 enrichment R; to B22, 0.867 enrichment R.
